Test results as given in PubChem BioAssay.
Unmarked numbers belong to inactive results. Activity calls are given as the source filed them. Rule as the data show it, unless noted: active = inhibition above about 44%; inactive = the rest.

Legend:
[1] = StAR promoter reporter inhibitors, counter-screen for LRH-1 inverse agonist project, cell-based, luminescence, high throughput (AID 651611; in the data active = inhibition above about 28%); conditions: StAR promoter luciferase reporter counterscreen, at 3.6 µM, active compounds read high
[2] = target: Nuclear receptor subfamily 5 group A member 2 (Homo sapiens) (UniProt O00482); experiment: LRH-1 (NR5A2) inverse agonists, retest, confirmation, cell-based, luminescence (AID 651613; in the data active = inhibition above about 42%;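 also: HEK293T cells co-transfected with LRH-1 and StAR promoter luciferase reporter; 0% = vehicle wells and 100% = parental cells lacking receptor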); conditions: cell-based LRH-1 luciferase reporter, inverse agonism; at 3.6 µM; active compounds read high
Nuclear receptor subfamily 5 group A member 2 (Homo sapiens), sequence (O00482 whole entry, looked up): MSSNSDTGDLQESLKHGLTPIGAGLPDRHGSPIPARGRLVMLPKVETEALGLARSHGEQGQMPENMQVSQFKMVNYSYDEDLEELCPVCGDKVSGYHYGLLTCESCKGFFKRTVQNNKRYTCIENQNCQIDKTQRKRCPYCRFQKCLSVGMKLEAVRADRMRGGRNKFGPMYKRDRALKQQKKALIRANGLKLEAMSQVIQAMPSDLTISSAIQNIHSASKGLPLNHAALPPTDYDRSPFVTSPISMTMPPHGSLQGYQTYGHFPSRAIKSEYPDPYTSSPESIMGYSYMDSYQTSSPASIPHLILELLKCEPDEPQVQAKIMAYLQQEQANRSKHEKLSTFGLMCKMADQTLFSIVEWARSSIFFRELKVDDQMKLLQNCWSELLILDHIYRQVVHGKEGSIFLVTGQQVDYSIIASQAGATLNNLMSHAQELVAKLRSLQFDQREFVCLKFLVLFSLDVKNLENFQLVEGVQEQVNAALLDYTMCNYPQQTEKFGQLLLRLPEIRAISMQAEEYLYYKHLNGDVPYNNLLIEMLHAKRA

[3] = target: Steroidogenic factor 1 (Homo sapiens) (UniProt Q13285); experiment: SF1 (NR5A1) inverse agonists, counter-screen for LRH-1 inverse agonist project, cell-based, luminescence, high throughput (AID 651614); conditions: cell-based SF1 luciferase reporter, at 3.6 µM, active compounds read high;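 also: cells cotransfected with StAR promoter reporter and SF1 expression vector; 0% = vehicle on cells with receptor and 100% = vehicle on cells lacking receptor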
Steroidogenic factor 1 (Homo sapiens), sequence (Q13285 whole entry, looked up, the tested form may be a part): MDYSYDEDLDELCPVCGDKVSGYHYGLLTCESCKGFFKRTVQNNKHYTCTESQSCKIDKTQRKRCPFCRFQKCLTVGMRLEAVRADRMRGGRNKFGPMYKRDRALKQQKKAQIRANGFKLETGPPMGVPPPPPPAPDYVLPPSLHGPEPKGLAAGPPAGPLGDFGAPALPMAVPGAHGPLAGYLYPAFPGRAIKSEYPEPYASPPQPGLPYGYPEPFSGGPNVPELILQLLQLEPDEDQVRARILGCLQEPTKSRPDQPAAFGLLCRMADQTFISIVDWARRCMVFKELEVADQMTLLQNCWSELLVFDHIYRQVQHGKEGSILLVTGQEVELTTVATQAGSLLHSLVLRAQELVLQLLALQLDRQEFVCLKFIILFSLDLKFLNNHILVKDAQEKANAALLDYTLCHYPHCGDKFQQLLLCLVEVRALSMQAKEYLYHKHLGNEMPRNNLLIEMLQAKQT

[4] = VP16 transactivation reporter inhibitors, counter-screen for LRH-1 inverse agonist project, cell-based, luminescence, high throughput (AID 651615; in the data active = inhibition above about 33%); conditions: Gal4-VP16 luciferase reporter cells, at 3.6 µM, active compounds read high

SMILES | inhibition [1] | inhibition [2] | inhibition [3] | inhibition [4]
O=C(N/N=C/c1ccc([N+](=O)[O-])o1)c1ccccc1-n1cccc1 | 32.3% (active) | 71.6% (active) | 63.4% (active) | 0.97%
Nc1ccc(Oc2ccc(Cl)cc2)cc1 | 1.47% | 35.2% | 31% | -7.96%
On1ccccc1=S | 86.8% (active) | 83.1% (active) | 82.3% (active) | 87.5% (active)
COc1cc(-c2cc(C(=O)Nc3ccncc3)c3ccccc3n2)cc(OC)c1OC | 28.4% (active) | 40.9% | 40.5% | -10.9%
COc1cc(-c2noc(C)c2/C=C/c2ccc(N)cc2)cc(OC)c1OC | 64.6% (active) | 38.5% | 55.2% (active) | -29.3%
CCOc1ccc(CCNC(=O)COC(=O)CCC(=O)c2cccs2)cc1OCC | -0.72% | 45.3% (active) | 51% (active) | -6.57%
c1ccc2c(c1)C1=NCCN1c1ccccc1-2 | 20% | 104% (active) | 50.2% (active) | 87.8% (active)
Cc1c(C(=O)Nc2ccc(Cc3ccncc3)cc2)cccc1[N+](=O)[O-] | -10.9% | 56.2% (active) | 49.9% (active) | 19.6%
O=C(Cn1cnc2c(nnn2-c2ccccc2)c1=O)NCCc1ccccc1 | 13.4% | 50.9% (active) | 51% (active) | -7.88%
CCOc1ccc(CCNC(=O)COC(=O)CSc2ccccc2C)cc1OCC | 2.02% | 49% (active) | 41% | 8.24%
